# Assay results: ChEMBL document CHEMBL3988442, “University of Dundee, Small-Polar-MMV Screening Library” (2021)
# Hit rate of the full screen: of about 48,000 compounds, about 13,000 (27%) showed an effect of 50% or more. This is one part of the list.
# System: Wolbachia pipientis
# Assay: Anti-Wolbachia Cell-Based Screen
# Assay type: functional
# Parameters: scale not given: in the data most compounds retested in dose-response had high values
# Conditions: 5 µM
row,Structure (SMILES),Percent Effect
1,Cc1occc1C(=O)NCc1ccc(N2CCCC(C(N)=O)C2)cc1 (centres undefined),-5.63%
2,CN(c1nccc(-c2cnc3sccn3c2=O)n1)C1CCCCC1,92.84%
3,CCCS(=O)(=O)N1C[C@@H]2CN(Cc3ccoc3)CCO[C@@H]2C1.O=C(O)C(F)(F)F,45.1%
4,CC(C)c1noc(C(C)N2CCN(Cc3ccco3)CC2)n1 (centres undefined),-4.875%
5,Cn1nc(C(=O)N2CCC(Oc3ccc(C#N)cn3)CC2)ccc1=O,4.281%
6,CC(C)(C)CCNC(=O)c1ccc(Cl)c(NS(C)(=O)=O)c1,-2.179%
7,N#Cc1ccc(CN2CCOCC2)cc1,91.68%
8,Cc1ccc(OC2(C(=O)O)CCN(C(=O)c3cc(C)oc3C)CC2)cn1,-11.44%
9,COc1ccc(O[C@H]2COCCN(Cc3c[nH]c4ccccc34)C2)cc1,17.89%
10,Cc1nc(CCN)cc(N2CCC(O)(c3ccc(Cl)cc3)CC2)n1,-10.13%
11,CC(C)Oc1cc(N2CCC3(CC2)[C@H](O)C[C@@H]3O)nc(N)n1,12.72%
12,CN(C(=O)c1ccccc1NCC(=O)O)C(C1CC1)C1CC1,114.3%
13,Cc1cnn(C2CCCN(C(=O)CCc3cscn3)C2)c1 (centres undefined),115.3%
14,CCC[C@H]1CN(CCS(C)(=O)=O)C[C@@H]1NC(=O)c1cc(CC)on1,21.57%
15,O=C(c1ccc(O)nc1)N1CCc2ccc(O)cc2C1,-1.234%
16,COCCCN(C)c1nc(-c2ccncc2)nc(C)c1C,-12.12%
17,CC(C)c1nn(C)c(N(C)C)c1CNC1CCN(C2CC2)CC1.Cl,-24.68%
18,COCc1noc(-c2ccc(N3CCC[C@H]3CO)nc2)n1,11.1%
19,CCCN1CCc2[nH]cnc2C12CCN(C(=O)CCn1cccn1)CC2,-44.41%
20,Cc1ccccc1C(=O)NC[C@@H]1CCN(C(=O)CN2CCCC2)C[C@H]1O,2.188%
21,CCOc1ncnc2c1CCN(C(=O)CN(C)C)CC2.O=C(O)C(F)(F)F,-0.06996%
22,CC1(Cc2ccccn2)NCCc2[nH]cnc21 (centres undefined),15.49%
23,Clc1ccccc1CCN1CCN(c2ccc3nncn3n2)CC1,114.3%
24,Cc1nn(C)c(C)c1CCC(=O)OCC(=O)N1CCc2sccc2C1,-1.071%

row,Structure (SMILES),Percent Effect
1,O=C(Cn1cccnc1=O)NC(Cc1ccsc1)c1ccccn1 (centres undefined),-0.3817%
2,O=C(CCn1ccc2ccccc21)N1CCC(Nc2cccnn2)CC1,-13.71%
3,Cc1ncccc1CNc1ccc(OCCO)nc1,-18.76%
4,CC(Cn1cccn1)NC(=O)NCCN1CCCCCC1=O (centres undefined),-10.88%
5,CCn1cnnc1C1CCN(C(=O)c2cccc(C)c2C)CC1,94.12%
6,Cc1ccc(OCCC(=O)N2CCCC(n3nc(C)nc3C)C2)cc1 (centres undefined),93.22%
7,Cc1cccc2c1nc1n2[C@@H](CNC(=O)c2ccncc2)COC1,-9.503%
8,Cc1cc(CNC(=O)c2ccc(C(C)N3CCCCC3)o2)[nH]n1 (centres undefined),-3.545%
9,CCc1nc(CN2CCCN(c3nc4ccccc4o3)CC2)no1,1.249%
10,CSc1ccc(-c2nc(CN3CCC(NC(C)=O)CC3)c(C)o2)cc1,26.44%
11,Cc1nc(CC(=O)NCCN2CCC(c3ccccc3C)C2)cs1 (centres undefined),-10.54%
12,COCc1csc(NC(=O)NCc2ccsc2)n1,-7.736%
13,CC(C)(C)NC(=O)C1CSCN1S(=O)(=O)c1ccccc1F (centres undefined),-0.6778%
14,CN(C)c1cccc(C(=O)Nc2cnn(CC(N)=O)c2)c1,-9.995%
15,O=C1O[C@@H]2CN(c3cnccn3)C[C@@H]2N1CCCc1ccc(F)cc1,20.37%
16,CCc1ncc(C(=O)NC(C)(C)CC)s1,-4.681%
17,COCCN1CCO[C@H]2CN(Cc3cc[nH]n3)C[C@H]21.O=C(O)C(F)(F)F.O=C(O)C(F)(F)F,90.56%
18,O=C(NCc1nncn1C1CC1)C1(c2ccc(F)cc2)CCOCC1,7.233%
19,CSc1cccc(CNC(=O)C2CC(=O)N(CCN(C)C)C2)c1 (centres undefined),8.737%
20,Cl.Oc1cc(C2CCNCC2)nc(-c2ccsc2)n1,186.4%
21,Cc1cccc(C2CCCN(C(=O)C3CCN(CC(N)=O)CC3)C2)c1 (centres undefined),-11.42%
22,O=C(C1CCCC1)N1CCn2c(nnc2C2CCCNC2)C1 (centres undefined),107.7%
23,Cc1nc(C)c2c(n1)CCN(Cc1nccn1C)CC2.O=C(O)C(F)(F)F,102.7%
24,COc1ccnc(N2CCN(C(=O)CN3CCCC3=O)CC2)n1,-1.755%

row,Structure (SMILES),Percent Effect
1,COc1cc(C(=O)NS(=O)(=O)c2cccc(C#N)c2)cc(OC)c1C,111.6%
2,CCC1CCCCN1C(=O)c1ccnc(N(C)C)c1 (centres undefined),113.6%
3,Cn1cc(NC(=O)NC2CCCN(c3ccccc3Cl)C2=O)cn1 (centres undefined),-13.39%
4,O=C(CN1CCOc2ccccc2C1)N1Cc2cnn(CCO)c2C1,6.512%
5,Cc1nn(CC(=O)O)c2nccc(-c3ccc(F)cc3)c12,132.8%
6,COC(=O)CCC(=O)N1CCc2nc(C(=O)N3CCOCC3)sc2CC1,-7.844%
7,Cc1sc(NC(=O)CN(C)S(C)(=O)=O)c(C#N)c1C,5.3%
8,CCS(=O)(=O)c1ccc(N2CCC(NC(=O)CC3CCCC3)CC2)cc1,-9.103%
9,CN(CCc1noc(C2CC2)n1)C(=O)CCc1cc2n(n1)CCCNC2,5.558%
10,CNC(=O)c1nc2c(s1)CCN(C(=O)c1ccc(OC)cc1)CC2,-5.332%
11,CCSCCC(=O)NS(=O)(=O)c1ccc2c(c1)OCCO2,5.287%
12,COCC1c2c(cnn2C)CCN1C(=O)c1ccc2c(c1)OCO2 (centres undefined),20.59%
13,CC(C)(C)c1nnc(CN2CCOC(Cn3cncn3)C2)o1 (centres undefined),5.198%
14,Cc1ccsc1CN(CCN(C)C)C(=O)c1ccccc1C#N,-7.458%
15,Cl.Cn1ccnc1N1CCN(C(=O)Cc2ccc(Cl)cc2)CC1,89.82%
16,CC(C)C1CN(Cc2c[nH]cn2)CCCN1CC1CC1 (centres undefined),17.94%
17,COc1ncccc1C(=O)N1CCN(C(=O)Cc2ccccn2)CC1,10.82%
18,CC1(C)CN(CC(O)C(C)(C)C)C(=O)CN(C(=O)c2ccccc2)C1 (centres undefined),117.8%
19,O=C(O)Cn1nc(C2CC2)c2c(-c3ccc(F)cc3)ccnc21,106.5%
20,O=C1CC(NCc2cnc(C3CCCCC3)nc2)CN1c1ccccc1 (centres undefined),-13.32%
21,O=C(Cc1ccc(S(=O)(=O)C(F)F)cc1)N1CCCC1,-6.682%
22,CSc1ccc(C(=O)N2CC(=O)N(Cc3ccccc3)CC(O)C2)cc1 (centres undefined),97.14%
23,Cc1nnc(C(C)N2CCN(Cc3ccc(C#N)cc3)CC2)o1 (centres undefined),2.063%
24,Cn1cc(C[C@H]2[C@@H](OCC3CC3)CCN2C(=O)c2ccc[nH]2)cn1,-34.09%

row,Structure (SMILES),Percent Effect
1,CS(=O)(=O)Cc1nc(CN2CCC(C(F)(F)F)CC2)cs1,-5.539%
2,Cc1cc2ccccc2n1CCC(=O)N1CCCC1Cn1cccn1 (centres undefined),-4.808%
3,CC(C)N1CCCC1c1nc(N(C)C)ncc1I (centres undefined),51.47%
4,Cc1cc(C)c(C(=O)NC(c2nnc3n2CCNCC3)C(C)C)c(C)c1 (centres undefined),-5.156%
5,CC(=O)N1Cc2ccccc2CC1C(=O)Nc1ccc(N(C)C)cn1 (centres undefined),-0.765%
6,CN(Cc1cccs1)C1CCC[C@@H]2CN(C(=O)c3cnccn3)C[C@H]12.O=C(O)C(F)(F)F (some centres undefined),14.26%
7,C[C@@H](NC(=O)c1cccn1C)c1c(-c2ccc(Cl)cc2)noc1C(=O)O,1.666%
8,CCN1CCN(CC(O)c2cc(Cl)ccc2Cl)CC1 (centres undefined),-3.784%
9,CSCCc1nc(-c2ccc3c(c2)OCO3)n(C)n1,-7.384%
10,CCc1ccc(C2CCCN2C(=O)Cc2ccc(NC(C)=O)cc2)o1 (centres undefined),-1.143%
11,O=C(c1cscn1)N1CC[C@H]2C[C@H](c3nnc(C4CC4)o3)O[C@@H]2C1,101.5%
12,CN(Cc1ccc(C(N)=O)cc1)c1ccc(C(F)(F)F)cn1,16.53%
13,O=C(NCc1ccco1)[C@H]1C[C@H]2OCC[C@H]2N(C(=O)c2ccnnc2)C1,110.4%
14,Cc1cccc(CC(=O)NCCCOC(C)C)c1,4.055%
15,Cc1ccc(C(NC(=O)C2CC2)c2cccc(S(C)(=O)=O)c2)cc1 (centres undefined),85.76%
16,CCn1cc(CN2CCCn3nc(CCC(=O)NCCO)cc3C2)cn1,-3.785%
17,CN1CCN(c2nccc(-c3cncnc3C3CCCCC3)n2)CC1,58.46%
18,Cc1cnc(N2CCCC(c3ccccc3)C2)nc1-c1ncnn1C (centres undefined),-17.16%
19,CCN1CCC(NC(=O)Cn2cc(C)c3ccccc32)CC1,-38.76%
20,COc1ccc(CNCCC(=O)N2CCc3sccc3C2)cc1O,-10.83%
21,CN(C)CCOCc1cncc2c1CCN(C1CCOCC1)C2.O=C(O)C(F)(F)F.O=C(O)C(F)(F)F.O=C(O)C(F)(F)F,96.48%
22,COc1ccc(S(=O)(=O)Cc2cc(C)on2)cc1,3.84%
